Laboratory results reported in PubChem BioAssay (NCI).
This is part of a sample that, as a whole, favours compounds with a hit. Of some 83,000 tested, about 20% had one in any assay.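 The test compound was applied at a single concentration to cells in 96-well plates for 48 hours, and percent growth was recorded.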 Unmarked numbers belong to inactive results. Active and inactive are the calls of the source. The calls were made as follows: active = growth percent below 10; inactive = the rest.

Experiments:
Assay in all cases: NCI-60 one-dose screen, 48 h (100 = growth as untreated, 0 = no growth, -100 = all killed)
Details in all cases: 10 µM unless noted
HCT-15 colon = test system: HCT-15 colon
HT29 colon = test system: HT29 colon
SNB-19 CNS = test system: SNB-19 CNS
U251 CNS = test system: U251 CNS
PC-3 prostate = test system: PC-3 prostate
SK-MEL-5 melanoma = test system: SK-MEL-5 melanoma
UACC-62 melanoma = test system: UACC-62 melanoma
LOX IMVI melanoma = test system: LOX IMVI melanoma
SK-MEL-28 melanoma = test system: SK-MEL-28 melanoma
SNB-75 CNS = test system: SNB-75 CNS

SMILES	growth (HCT-15 colon)	growth (HT29 colon)	growth (SNB-19 CNS)	growth (U251 CNS)	growth (PC-3 prostate)	growth (SK-MEL-5 melanoma)	growth (UACC-62 melanoma)	growth (LOX IMVI melanoma)	growth (SK-MEL-28 melanoma)	growth (SNB-75 CNS)
COc1cc(-c2nn(-c3ccc(NC(=O)c4ccc(Cl)c(Cl)c4)cc3)cc2-c2ccncc2)ccc1Cl	10.9%	-14.7% (active)	85.9%	48.7%	68.6%	64.8%	64.4%	35.9%	67.8%	–
COc1ccc(C(=O)N2N=C(c3ccc(Br)cc3)CC2c2cn(-c3ccccc3)nc2-c2ccccc2)cc1 (centres undefined)	58.9%	–	65.3%	6.67% (active)	36.1%	92.3%	–	44.5%	61.2%	70.4%
CCCCCCNc1nc(N2CCOCC2)c2[nH]c(NCCCCCC)nc2n1	-74.6% (active)	–	-92.7% (active)	-93.4% (active)	-21.2% (active)	-90.6% (active)	-97.4% (active)	-100% (active)	-94.4% (active)	-95.1% (active)
COC(=O)C(C(=O)OC)C(Br)C(Br)C(Br)c1ccccc1 (centres undefined)	79.7%	–	100%	94.8%	101%	91.5%	–	-16% (active)	106%	87.4%
C=C1CCC2C3(C)COC(c4ccccc4)OC3CCC2(C)C1C/C=C1/C(=O)OCC1O (centres undefined)	61.9%	54.1%	–	64.9%	–	–	67.4%	72.6%	–	35.9%
CC1(C)NC(=S)NC1=O	102%	105%	–	98.4%	95.5%	101%	108%	97.5%	110%	89.9%
CC(=O)N1CCN(CCNC(=O)n2cc(-c3ccncc3)c(-c3cc(O)cc(Cl)c3)n2)CC1	51.1%	21.7%	106%	80.1%	114%	63.6%	–	68.3%	31.4%	–
Nc1nc2cc(O)ccc2n2cc3c(F)cccc3c12	35.6%	20.7%	35.9%	32.8%	42.2%	14.2%	39%	34.9%	20%	–
O=c1[nH]c2cc(O)ccc2n2cc3c(F)cccc3c12	38.7%	46.2%	42.3%	27.6%	46.4%	8.21% (active)	39.8%	36.8%	–	–
C[n+]1c2ccccc2c(Nc2ccc(NS(=O)(=O)CCCCN=C(N)N)cc2)c2ccc(N)cc21	79.2%	34%	–	30%	48.3%	34.2%	50%	33.5%	72.7%	37.7%
CCCCCN1CCN(C(CC(=O)c2ccccc2)C(=O)c2ccccc2)CC1 (centres undefined)	94.5%	96.4%	–	92.6%	–	106%	–	82.8%	119%	100%
OCCN1CCN(CC/C=C2/c3ccccc3Sc3ccc(C(F)(F)F)cc32)CC1	71.1%	15.8%	–	41%	–	56.5%	14.4%	65.5%	68%	56.5%
CCOC(=O)C(C)C(C)(O)c1ccccc1 (centres undefined)	108%	106%	–	107%	99.9%	102%	97.4%	93.8%	101%	87.5%
CCCCCCCCCCCCCCCCC(=O)O.CCCCCCCCCCCCCCCCCC(=O)O.CCCCCCCCCCCCCCCCCC(=O)O.CCCCCCCCCCCCCCCCCC(=O)O.CCCCCCCCCCCCCCCCCC(=O)O.CO[CH-]OC12COC1CC(O)C1(C)C(O)C(OC(C)O)C3=C(C)C(OC(=O)C(O)C([NH-])c4ccccc4)CC(O)(C(OC(=O)c4ccccc4)C21)C3(C)C.[Cu+].[Zn].[Zn].[Zn].[Zn].[Zn] (centres undefined)	20.5%	12%	29.6%	33.6%	30.5%	38.4%	42.8%	39.4%	80.4%	–
CC(=O)Oc1cc2ccccc2cc1C(C)C	99.1%	114%	–	112%	115%	101%	116%	109%	113%	92.3%
COc1cccc(-c2cc(-c3cc4ccccc4oc3=O)nc(N)n2)c1	107%	117%	106%	110%	89.3%	95%	104%	95.4%	91.7%	–
Br/C(=N\Nc1nn[nH]n1)c1ccccc1	96.6%	110%	–	99.6%	96.1%	–	101%	86.3%	109%	80.8%
C/C(=C\c1ccc2ccccc2c1)[N+](=O)[O-]	–	-9.28% (active)	90.6%	72.7%	25.3%	71.3%	78.2%	-80.9% (active)	37%	78%
COc1ccc2cn3c4ccc(O)cc4[nH]c(=O)c3c2c1	17.8%	-89.2% (active)	19.7%	5% (active)	–	10.9%	–	24.4%	24.8%	–
CCCCCC(=C/c1ccccc1)/C=N/N=C(N)N	-37.8% (active)	-66.3% (active)	–	–	37.8%	-91.5% (active)	–	-37.6% (active)	-90.2% (active)	56.6%
OCCN1CCCN(CCCN2c3ccccc3Sc3ccc(C(F)(F)F)cc32)CC1	61.6%	8.24% (active)	–	33.6%	57.2%	36.3%	-46.3% (active)	49%	30.7%	50.4%
O=C1CSC(c2ccccc2Cl)N1c1nnc(-c2ccncc2)o1 (centres undefined)	98.5%	98.4%	–	96.6%	98.5%	–	92.3%	102%	101%	95.4%
C=CN(C)S(C)(=O)=O	–	72.1%	50.1%	19.2%	16.9%	12.1%	43%	29.7%	38.7%	32.6%
O=C(Nc1ccc(-n2cc(-c3ccncc3)c(-c3ccc(Cl)c(O)c3)n2)cc1)c1ccc(Cl)c(Cl)c1	12.2%	-34.7% (active)	77.1%	34.1%	17.2%	-99.3% (active)	11.3%	29.1%	–	–
